{
  "source": "PubChem BioAssay AID540256",
  "about": "(National Center for Advancing Translational Sciences (NCATS), 2011)",
  "note": "The campaign covered roughly 300,000 compounds. About 3,700 (1.2%) were called active. Where a call stands in place of a potency, no number is given. Another 20% or so got no clear call; they are omitted. Calls follow the shape of the full dose curve; tested in HEK293 cells. Only a selection was taken, and actives are over-represented in it overall. Potency is read from the fitted curve at half-maximal effect.",
  "data": [
    {"test": "qHTS for Inhibitors of binding or entry into cells for Lassa Virus; also: nearly all actives have a fitted effect of over 50% in size", "conditions": "Lassa virus pseudotype entry inhibition, cell reporter; series mostly up to 37.9 µM", "values": [
      {"smiles": "CCOc1ccc(NC(=O)CN(C)C(=O)Cc2sc(C)nc2-c2ccc(F)cc2)cc1OCC", "Potency": "inactive"},
      {"smiles": "CCOc1ccc(-c2cc(C(=O)N/N=C/c3ccc(O)cc3)c3ccccc3n2)cc1", "Potency": "1.41 µM (active)"},
      {"smiles": "CC1CN/C(=C\\C(=O)c2ccc(Br)cc2)C(=O)N1", "note": "(stereo not drawn)", "Potency": "8.2 µM (active)"},
      {"smiles": "N#CCN(C(=O)COC(=O)C1CC2CCCC(C1)C2=O)c1ccccc1", "note": "(stereo not drawn)", "Potency": "inactive"},
      {"smiles": "CCc1ccc(C(CNc2nc(C(F)(F)F)nc3ccccc23)N(C)C)cc1", "note": "(stereo not drawn)", "Potency": "10 µM (active)"},
      {"smiles": "COc1cccc(NC(=O)C/C(C)=N/NC(=O)C2CCCCC2)c1", "Potency": "inactive"},
      {"smiles": "O=C(CCc1ccccc1Cl)Nc1ccc(S(=O)(=O)Nc2nccs2)cc1", "Potency": "inactive"},
      {"smiles": "O=C(Nc1ccn(Cc2ccccc2F)n1)c1ccc(COc2ccc(Cl)cc2Cl)o1", "Potency": "10 µM (active)"},
      {"smiles": "CC1(C(=O)N/N=C/c2cc3c(cc2Br)OCO3)CC1(Br)Br", "note": "(stereo not drawn)", "Potency": "inactive"},
      {"smiles": "O=C(CCC1CCCCC1)Nc1cc(C(F)(F)F)ccc1N1CCOCC1", "Potency": "inactive"},
      {"smiles": "O=S(=O)(Nc1ccc2ccccc2c1)N1CCCCC1", "Potency": "inactive"},
      {"smiles": "COc1ccc(C(C(=O)NC2CCCCC2)N(C(=O)CCl)c2ccccc2Cl)cc1", "note": "(stereo not drawn)", "Potency": "inactive"},
      {"smiles": "O=C(N/N=C/c1ccc(O)c2ccccc12)c1cccnc1", "Potency": "inactive"},
      {"smiles": "C/C(=N\\NC(=S)Nc1ccc(C)cc1)c1cc2ccccc2o1", "Potency": "6.51 µM (active)"},
      {"smiles": "O=C(Cn1cnc2ccccc2c1=O)NNC(=O)c1ccccc1F", "Potency": "inactive"},
      {"smiles": "O=C(CSc1nc2[nH]c(=O)[nH]c(=O)c2s1)Nc1cccc(F)c1", "Potency": "inactive"},
      {"smiles": "Cc1cc(C)c(C)c(S(=O)(=O)Nc2cccnc2)c1C", "Potency": "inactive"},
      {"smiles": "CC1(C)C/C(=N/Nc2ccc([N+](=O)[O-])cc2[N+](=O)[O-])C(C)(C)O1", "Potency": "inactive"},
      {"smiles": "COc1ccc(CN2CCN(C(=O)CCC(=O)Nc3nnc(C(C)C)s3)CC2)cc1F", "Potency": "inactive"},
      {"smiles": "COc1ccc(CNC(=O)CN2C(=O)c3ccccc3S2(=O)=O)cc1", "Potency": "inactive"},
      {"smiles": "CCN(CC)S(=O)(=O)c1ccc2c(c1)c(=O)c(C(=O)N1CCN(c3cccc(Cl)c3)CC1)cn2C", "Potency": "inactive"},
      {"smiles": "CS(=O)(=O)N(CC(=O)N1CCc2ccccc2C1)c1ccc(Br)cc1", "Potency": "inactive"},
      {"smiles": "O=C(Nc1ccc(NC(=O)c2ccccc2F)cc1)c1ccccc1F", "Potency": "inactive"},
      {"smiles": "CC(=O)Nc1ccc(C(=O)/C=C/c2ccc[nH]2)cc1", "Potency": "inactive"},
      {"smiles": "COc1cccc(-c2cc(C(=O)N/N=C/c3ccc(OC)c(COC(C)=O)c3)c3ccccc3n2)c1", "Potency": "inactive"},
      {"smiles": "COc1ccc(/C=C(/NC(=O)c2ccco2)C(=O)Nc2ccc(C(C)=O)cc2)cc1", "Potency": "inactive"},
      {"smiles": "Cc1cccc2cc3c(N)c(C(=O)N4CCCc5ccccc54)sc3nc12", "Potency": "2.82 µM (active)"},
      {"smiles": "COc1ccccc1-c1c(C)nn2c(C)c(C(C)=O)cnc12", "Potency": "inactive"}
    ]}
  ]
}
